# ± gives the standard deviation of the averaged measurements. Whole data set: some 33,000 sequences, median “E-score (rank enrichment, -0.5 to 0.5)” near -0.0075, cut for the highest 2% near 0.23. The sample as a whole holds a higher share of the highest values than the screen did.
# System: WT Max(13-93) synthetic (M65Nle)
# Test: PBM 8-mer E-score (E-score (rank enrichment, -0.5 to 0.5)); higher = stronger preferential binding
# Method: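 Protein binding microarray (universal PBM chip covering all 10-mers in fixed probe flanks) with chemically synthesized human Max(13-93) bHLH-LZ analogs (not full-length Max) bearing noncanonical residues (hArg, Tha, Aib, Nle at 65) and aromatic Cys staples. Read-out per 8-mer (and its reverse complement): E-score (rank-based enrichment, -0.5 to 0.5) and Z-score of median probe intensity.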
row,Sequence,PBM 8-mer E-score
1,AGCGATGA,-0.182 ± 0.065
2,CCGTACCA,-0.129 ± 0.033
3,ACGTGGGG,0.164 ± 0.08
4,ACAGGCGA,-0.138 ± 0.092
5,ACGTGAAA,0.279 ± 0.041
6,GGTGTGCA,-0.0425 ± 0.051
7,AGGTGTGG,0.0754 ± 0.09
8,GCACATGA,0.175 ± 0.065
9,AATTACAA,0.251 ± 0.026
10,ACTCGGTA,-0.0471 ± 0.064
11,GATGTGAA,0.15 ± 0.0086
12,GAGTCCCA,-0.0366 ± 0.0061
13,CATTGTAA,0.134 ± 0.067
14,GCTATATA,0.146 ± 0.04
15,GACAATAC,0.202 ± 0.02
16,CACGCTCA,0.0695 ± 0.057
17,ATATACAC,0.161 ± 0.055
18,CCGTGGGA,-0.15 ± 0.023
19,GATAACAA,0.0563 ± 0.033
20,AAACAAAT,0.275 ± 0.05
21,CACGCGGG,0.224 ± 0.044
22,AATTATGT,0.178 ± 0.038

row,Sequence,PBM 8-mer E-score
1,AGTCTGGG,-0.106 ± 0.13
2,GACATAAC,0.17 ± 0.0081
3,CGCACAGC,-0.171 ± 0.087
4,AGGTTTAA,0.0368 ± 0.0029
5,TGTTTAAA,0.252 ± 0.09
6,ACAATCAC,0.28 ± 0.016
7,CGAATAAA,0.0742 ± 0.027
8,AACGTGCC,0.0848 ± 0.0026
9,ATGTCCAC,0.113 ± 0.011
10,AAATGGTA,0.253 ± 0.056
11,CACGGTAG,-0.0473 ± 0.022
12,ATTAATAC,0.102 ± 0.0018
13,GATACAAA,0.0639 ± 0.0017
14,ATATGTGG,0.292 ± 0.015
15,AACATGGG,0.231 ± 0.047
16,ACAAAATA,0.209 ± 0.054
17,CTATGATA,-0.00697 ± 0.0076
18,ACCGCGTG,0.365 ± 0.056
19,TAAACATA,0.299 ± 0.0097
20,TGTAGAAA,0.284 ± 0.026
21,ATATGTGC,0.181 ± 0.014
22,ATGATAAC,0.206 ± 0.023

row,Sequence,PBM 8-mer E-score
1,AATTTCTA,0.172 ± 0.047
2,CTTTCCTA,0.0286 ± 0.077
3,AGAGACCG,-0.14 ± 0.044
4,ATAGCTAA,-0.104 ± 0.047
5,CAGGATAC,-0.144 ± 0.019
6,ACGGGCTG,-0.16 ± 0.005
7,CATGTTTC,0.192 ± 0.017
8,CCTACTGA,0.0748 ± 0.039
9,CACCCGAG,-0.19 ± 0.056
10,CAGTGAAC,0.0267 ± 0.035
11,ACAAACAG,-0.0244 ± 0.058
12,ACATATGC,0.0404 ± 0.029
13,CTGCCGGA,-0.102 ± 0.082
14,TATTAATA,0.19 ± 0.021
15,AAAATCCA,0.26 ± 0.06
16,CTTCACCC,0.151 ± 0.046
17,GTACGCAA,-0.00199 ± 0.077
18,CATTCCGA,0.0189 ± 0.04
19,ACACATGA,0.186 ± 0.036
20,AAACAAAC,0.0359 ± 0.011
21,TGAGATAA,0.116 ± 0.07
22,CGCTGCAG,-0.19 ± 0.18

row,Sequence,PBM 8-mer E-score
1,ATACCACA,0.159 ± 0.0088
2,CGTGGCCC,0.0336 ± 0.14
3,CATGTGAC,0.3772 ± 0.0032
4,CGCTGCAA,-0.0409 ± 0.02
5,ACATGGCG,0.183 ± 0.026
6,AAGTTAAG,-0.0928 ± 0.093
7,AGCACATC,0.0162 ± 0.041
8,ATTTTCTA,0.24 ± 0.019
9,AATCGATC,-0.232 ± 0.024
10,CTTTCGTC,0.0247 ± 0.074
11,AGATGCGG,-0.0543 ± 0.14
12,ATCAATTG,0.239 ± 0.016
13,CTTAAGTC,0.0284 ± 0.017
14,CCTGTCGA,0.00438 ± 0.055
15,ATGTGTCA,0.175 ± 0.069
16,ATAACAAC,0.265 ± 0.079
17,ACTAGGCA,-0.0155 ± 0.066
18,CTACTAAG,-0.104 ± 0.13
19,GGAAGTAA,0.238 ± 0.048
20,CCATTAGA,-0.222 ± 0.029
